The panel holds about 83,000 compounds, 20% with a hit somewhere; the sample as a whole holds those more often.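 Single-concentration screen, 48 h exposure, 96-well plates. Endpoint: percent growth. Below 10 = active.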 A number with no mark means an inactive call. Activity calls are given as the source filed them.

Our source for the growth values is PubChem BioAssay (NCI).

What all share (assay): NCI-60 one-dose screen, 48 h (100 = growth as untreated, 0 = no growth, -100 = all killed)
For one experiment, the system named is NCI-H23 lung. To be noted: 10 µM unless noted.
For a further experiment, the system named is NCI-H226 lung. Particulars: 10 µM unless noted.
The next experiment deals with NCI-H322M lung. To be noted: 10 µM unless noted.
For a further experiment, the system named is HOP-62 NSCLC. Particulars: 10 µM unless noted.
For the next experiment, the system named is NCI-H460 lung. To be noted: 10 µM unless noted.
A further experiment concerns HOP-92 NSCLC. To be noted: 10 µM unless noted.
For another experiment, the system named is NCI-H522 lung. Particulars: 10 µM unless noted.
A further experiment relates to A549/ATCC NSCLC. To be noted: 10 µM unless noted.
The next experiment deals with 786-0 renal. Particulars: 10 µM unless noted.
The next experiment relates to COLO 205 colon. Particulars: 10 µM unless noted.
The test system of a further experiment is DU-145 prostate. To be noted: 10 µM unless noted.
A further experiment has as its system K-562 leukemia. Particulars: 10 µM unless noted.
Another experiment relates to MALME-3M melanoma. Particulars: 10 µM unless noted.
The test system of a further experiment is MDA-MB-231 breast. To be noted: 10 µM unless noted.
The next experiment concerns RXF 393 renal. To be noted: 10 µM unless noted.
Another experiment concerns SF-268 CNS. To be noted: 10 µM unless noted.
The subject of a further experiment is SF-295 CNS. Particulars: 10 µM unless noted.
The next experiment deals with SF-539 CNS. To be noted: 10 µM unless noted.
The subject of the next experiment is UACC-257 melanoma. Particulars: 10 µM.
The test system of another experiment is M14 melanoma. To be noted: 10 µM unless noted.

In the case of `O=C(NNc1nc2cc(F)c(F)cc2n2cccc12)c1ccncn1`, the growth is 18.3% in the experiment on NCI-H23 lung; 16.2% in the experiment with NCI-H226 lung; 28.9% in the experiment with NCI-H322M lung; 26.8% in the experiment on HOP-62 NSCLC; 9.5% (active) with NCI-H460 lung; 62.7% with HOP-92 NSCLC. Moreover, the growth with NCI-H522 lung was 2.02% (active); with A549/ATCC NSCLC, 18%; in the experiment on 786-0 renal, 11.9%; in the experiment with COLO 205 colon it was 19.9%; in the experiment on DU-145 prostate, 22.2%; with K-562 leukemia, 16.1%. In addition, the growth in the experiment with MALME-3M melanoma is 34.4%; in the experiment on MDA-MB-231 breast, 36.4%; in the experiment on RXF 393 renal it was 30.4%; in the experiment on SF-268 CNS, 18.7%; in the experiment with SF-295 CNS it was 15.9%; in the experiment on SF-539 CNS it was 6.94% (active). In addition, the results for the growth in the experiment on UACC-257 melanoma and with M14 melanoma were 15.7% and 12.9%, respectively.
`Cc1ccc(NC(=O)N[C@@H](Cc2cc(F)cc(F)c2)C(=O)NC2C(=O)N3CCC[C@H]3C(=O)N3CCCC[C@H]3C(=O)N[C@@H](C)C(=O)N3C[C@H](C)C[C@H]3C(=O)O[C@H]2C)c(F)c1` (stereo not given in full): the growth in the experiment on NCI-H23 lung was 35.2%; with NCI-H226 lung it was 1.32% (active); in the experiment with NCI-H322M lung it was 52.7%; in the experiment on HOP-62 NSCLC, 33.8%; with NCI-H460 lung, 15.3%; with HOP-92 NSCLC, 4.3% (active). Further, the growth in the experiment with NCI-H522 lung was 19.7%; in the experiment on A549/ATCC NSCLC it was 26.1%; with 786-0 renal, 40.7%; with COLO 205 colon, -33.3% (active); in the experiment with DU-145 prostate, 25.7%; with K-562 leukemia, 20.2%. Besides, the growth is 44.3% with MALME-3M melanoma; 34.6% in the experiment on MDA-MB-231 breast; -7.39% (active) in the experiment with RXF 393 renal; 34.9% in the experiment with SF-268 CNS; 9.62% (active) in the experiment on SF-295 CNS; 39.2% in the experiment with SF-539 CNS. Besides, the growth was 16.9% in the experiment with UACC-257 melanoma and 23% with M14 melanoma.
`CCC(=O)Nc1cc(Nc2cc(NC3CC3)n3ncc(C#N)c3n2)ccc1C`: the growth in the experiment with NCI-H23 lung was 15.3%; with NCI-H226 lung it was 26.4%; in the experiment with NCI-H322M lung, 19.4%; in the experiment on HOP-62 NSCLC, 24.8%; in the experiment on NCI-H460 lung, 16.1%; with HOP-92 NSCLC, 6.91% (active). Besides, the growth was 27% in the experiment with NCI-H522 lung; 26.9% in the experiment on A549/ATCC NSCLC; 42% in the experiment on 786-0 renal; 30.4% with COLO 205 colon; 44.7% in the experiment with DU-145 prostate; 22.9% in the experiment with K-562 leukemia. In addition, the growth with MALME-3M melanoma was 30.8%; in the experiment on MDA-MB-231 breast, 19.5%; in the experiment with RXF 393 renal it was -8.35% (active); in the experiment on SF-268 CNS, 35%; with SF-295 CNS it was 21.7%; with SF-539 CNS, 21.8%. Besides, the growth is 34.2% in the experiment on UACC-257 melanoma and 14.9% with M14 melanoma.
Take `c1ccc(-c2n(Cc3ccc4ccccc4c3)c3c4ccccc4c4ccccc4c3[n+]2Cc2ccc3ccccc3c2)cc1`: the growth in the experiment with NCI-H23 lung is -79.9% (active); with NCI-H226 lung, -74% (active); in the experiment with NCI-H322M lung it was -80.1% (active); in the experiment with HOP-62 NSCLC, -69.2% (active); in the experiment with NCI-H460 lung it was -62.9% (active); in the experiment with HOP-92 NSCLC it was -77% (active). Also, the growth with NCI-H522 lung is -74.9% (active); in the experiment on A549/ATCC NSCLC, -69.2% (active); with 786-0 renal, -67% (active); in the experiment with COLO 205 colon, -59.5% (active); in the experiment with DU-145 prostate it was -94.4% (active); in the experiment on K-562 leukemia, -45% (active). Moreover, the growth in the experiment with MALME-3M melanoma was -81.4% (active); in the experiment with MDA-MB-231 breast it was -79% (active); in the experiment with RXF 393 renal it was -83.2% (active); in the experiment on SF-268 CNS, -63.6% (active); with SF-295 CNS it was -87.1% (active); in the experiment with SF-539 CNS, -81.8% (active). The growth was -38.2% (active) in the experiment on UACC-257 melanoma and -64.6% (active) with M14 melanoma.
Consider `CC(C)=CCC[C@](C)(O)[C@H]1CC[C@]2(C)[C@@H]1CC[C@@H]1[C@@]3(C)CCC(NC(=O)c4ccccc4C(=O)O)C(C)(C)[C@@H]3CC[C@]12C` (stereo not given in full), for which the growth is 85.8% with NCI-H23 lung; 89.7% in the experiment on NCI-H226 lung; 104% in the experiment with NCI-H322M lung; 104% in the experiment on HOP-62 NSCLC; 110% with NCI-H460 lung; 75.6% in the experiment on HOP-92 NSCLC. In addition, the growth with NCI-H522 lung was 95.3%; in the experiment with A549/ATCC NSCLC it was 93.1%; in the experiment on 786-0 renal, 99.9%; with COLO 205 colon, -10.3% (active); in the experiment with DU-145 prostate, 96.4%; in the experiment with K-562 leukemia, 90.8%. Further, the growth in the experiment on MALME-3M melanoma was 31.8%; with MDA-MB-231 breast, 82.6%; in the experiment on RXF 393 renal it was 101%; in the experiment with SF-268 CNS it was 95.3%; in the experiment on SF-295 CNS it was 100%; with SF-539 CNS it was 89.3%. Moreover, the growth is 30.5% with UACC-257 melanoma and 57.8% in the experiment on M14 melanoma.
In the case of `COc1ccc(/C=N/Nc2nc(Nc3ccccc3)nc(Nc3ccc(S(N)(=O)=O)cc3)n2)cc1`, the growth is 70.3% in the experiment on NCI-H23 lung; 73.2% with NCI-H226 lung; 84.6% with NCI-H322M lung; 80.4% with HOP-62 NSCLC; 55.2% with NCI-H460 lung; 95.7% in the experiment with HOP-92 NSCLC. In addition, the growth with NCI-H522 lung is 82.5%; in the experiment with A549/ATCC NSCLC, 87.1%; with 786-0 renal, 73.7%; in the experiment on COLO 205 colon it was 76.9%; with DU-145 prostate it was 65.3%; in the experiment on K-562 leukemia, 49.4%. In addition, the growth in the experiment with MALME-3M melanoma was 81.3%; with MDA-MB-231 breast, 67.2%; with RXF 393 renal, 22.9%; in the experiment with SF-268 CNS, 90.9%; with SF-295 CNS, 70.4%; with SF-539 CNS, 48%. Further, the growth is 96.4% in the experiment on UACC-257 melanoma and 74.9% with M14 melanoma.
For the compound `Cc1ccccc1NC1CC(=O)N(c2ccc(Cl)cc2Cl)C1=O` (stereo not given), the growth in the experiment with NCI-H23 lung is 102%; with NCI-H226 lung, 108%; in the experiment with NCI-H322M lung, 99%; in the experiment with HOP-62 NSCLC it was 103%; in the experiment on NCI-H460 lung it was 104%; in the experiment on HOP-92 NSCLC, 78%. In addition, the growth in the experiment with NCI-H522 lung is 95.7%; in the experiment with A549/ATCC NSCLC, 99.8%; in the experiment on 786-0 renal, 94.2%; with COLO 205 colon, 120%; in the experiment with DU-145 prostate, 103%; with K-562 leukemia, 107%. The growth was 98.9% with MALME-3M melanoma; 104% with MDA-MB-231 breast; 112% with RXF 393 renal; 99.4% with SF-268 CNS; 102% in the experiment with SF-295 CNS; 93.1% in the experiment with SF-539 CNS. Besides, the growth is 98.5% in the experiment with UACC-257 melanoma and 102% in the experiment on M14 melanoma.
